From PubChem BioAssay
Rows were chosen to be rich in hits. Some 7.2% of all compounds tested hit in one or more screens of this group.
LASV entry inh – qHTS for Inhibitors of binding or entry into cells for Lassa Virus; Lassa virus pseudotype entry inhibition, cell reporter; Potency, µM (series often up to 37.9 µM), for inactives: at the highest dose activity change, negative = inhibition, actives largely listed as inhibitors; 300,000 compounds, 1.2% hits; calls by dose curve; tested in HEK293 cells; further: nearly all actives have a fitted effect of over 50% in size
HCV inh – qHTS Assay for Inhibitors of Hepatitis C Virus (HCV); Huh7.5.1 HCVcc-Cre infection, luciferase reporter, 44 h; Potency, µM (series often up to 41.8 µM), without a hit: at the highest dose activity change, negative = inhibition, actives largely listed as inhibitors; 340,000 compounds, 3.4% hits
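Reporter virus HCVcc-Cre (~0.5 moi) infects cells exposed to compound; seeding density 1,000 cells/well with 4 h settling beforehand. Luminescence, 15 sec read, taken 44 h post-infection following a 15 min RT substrate incubation.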
FMDV inh – High Throughput Screening for Foot and Mouth Disease Virus Antivirals; 410,000 compounds, 1.2% hits; AID 1159524, 2015; FMDV antiviral cell-based qHTS; Potency, µM (series often up to 57.9 µM), for inactives: at the highest dose activity change, negative = inhibition, usual class: inhibitors; calls by dose curve; tested in HEK293T cells; further: read-out not given here; nearly all actives have a fitted effect of over 45% in size
RE007 growth inh – qHTS Assay for Inhibitors of the HIV-1 protein Vpr | 360,000 compounds, 0.21% hits | AID 651644, 2012 | S. pombe RE007 Vpr strain, BacTiter-Glo ATP luminescence, 24 h | Potency, µM (titrated, usually from 92.2 µM), inactives show top-dose activity change, negative = less growth, hits mostly inhibitors; active means well fitted falling curve with a large enough effect; inconclusive means small, poorly fitted or top-dose-only effect; inactive means no such curve, though single readings can be large or run the other way; further: nearly all actives have a fitted effect of over 50% in size
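Fission yeast strain RE007, carrying one chromosomally integrated HIV-1 vpr copy, was seeded at OD 0.01 in PMG+AL medium with 23 nL pinned compound. After 24 h at 30 °C and 99% humidity, viability was read by BacTiter-Glo luminescence.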
Marburg entry inh – qHTS for inhibitors of binding or entry into cells for Marburg Virus | Marburg virus pseudotyped entry inhibition, cell reporter | Potency, µM (top dose mostly 37.8 µM), without a hit: top-dose activity change, negative = inhibition, usual class: inhibitors | 300,000 compounds, 1.8% hits | AID 540276, 2011; calls by dose curve; tested in HEK293 cells
Sm TGR inh – qHTS Assay for the Inhibitors of Schistosoma Mansoni Peroxiredoxins. purified TGR, DTNB reduction, TNB absorbance 405 nm. Potency, µM (titrated, usually from 114 µM), for inactives: at the top dose activity change, negative = inhibition, hits mostly inhibitors. 360,000 compounds, 3% hits. AID 485364, 2010; further: nearly all actives have a fitted effect of over 60% in size
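TGR 20 nM + NADPH 100 uM (dispensed conc.), cpd preinc 15 min RT; start with NADPH (500 uM addition) then DTNB (15 mM addition). Kinetic TNB absorbance, 405 nm filter. Four-parameter Hill fit across titration.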
Numbers without * were called inactive; i = inactive; ? = inconclusive; / = no result given; [ ] = another dose, or the depositor's remark. Unless noted, the call rests on the fitted dose curve; in most records, active means well fitted curve in the direction sought with a large enough effect; inconclusive means small, poorly fitted or top-dose-only effect, or another doubt; inactive means no such curve, though single readings can be large; an effect the other way counts as inactive or inconclusive. On the % scale 0 is the no-effect control and ±100 the full control effect; potency means the concentration at half of the fitted maximal effect.

SMILES | LASV entry inh | HCV inh | FMDV inh | RE007 growth inh | Marburg entry inh | Sm TGR inh
C#CCN(C[C@@H]1[C@@H](OC(=O)NCc2ccco2)[C@@H](OC(=O)NCc2ccco2)Cn2c(=O)n(CCCCCC)c(=O)n21)S(=O)(=O)c1ccc(C)cc1 | / | / | 28.2µM* | 3.8% | / | /
Cc1ccc2c(c1)c(N1CCCC1=O)c(C(=O)Nc1ccc(F)cc1F)n2C | -6.9%[46.1 µM] | / | ? | / | / | -0.9%
Cc1ncc2c(c1CNC(=O)c1ccc3c(c1)OCO3)CCN(C(=O)c1cccc(-n3cccn3)c1)C2 | / | / | 0.2% | / | / | /
COc1ccc(NC(=O)Nc2cccs2)cn1 | 5.0%[46.1 µM] | 12.4% | 17.0% | -0.8% | 7.6%[46.1 µM] | 12.6µM*
O=C(Nc1sc2c(c1C(=O)O)CCCC2)c1ccc(Cl)cc1 | 7.94µM* | ? | 6.8% | ? | 6.31µM* | -16.4%
Cc1ncc2c(c1CNC(=O)/C=C/c1cccs1)CCN(C(=O)c1ccc3c(c1)OCCO3)C2 | / | / | 5.6% | / | / | /
CCC(C)S(=O)(=O)c1oc(-c2ccc(F)cc2)nc1S(=O)(=O)c1ccc(F)cc1 (configuration not stated) | ? | / | ? | / | ? | 5.62µM*
CCC1CCCCN1S(=O)(=O)c1ccc(NC(=O)c2nc(S(C)(=O)=O)ncc2Cl)cc1 (configuration not stated) | ? | ? | 31.6µM* | -9.3% | 8.91µM* | 2µM*
Cn1c(OCc2ccco2)nc2c1c(=O)n(Cc1ccc(Cl)c(Cl)c1)c(=O)n2C | -6.7% | 1.7% | -21.5% | -8.2% | 1.0% | 22.4µM*
CCc1nnc(SCc2cccc(Cl)c2)c2cc3sccc3n12 | / | / | 13.4% | / | ? | -0.4%
CCN(CC)C(=O)c1ccc(NC(=O)c2cccc(S(=O)(=O)N3CCN(Cc4ccccc4)CC3)c2)cc1 | -29.1% | 6.31µM* | ? | -17.8% | ? | -0.2%
Cn1cc(NC(=O)c2cc(NC(=O)c3cc(NC=O)cn3C)cn2C)cc1C(=O)NCCC(=N)N | / | / | / | / | -5.5% | 14.1µM*
CCC(C)Nc1nc(C)nc2c1oc1ccccc12 (configuration not stated) | / | ? | ? | -9.6% | / | 1.9%
Cc1cccc(OCc2ccc(C(=O)N3CCOCC3)o2)c1 | 4.8% | -9.0% | 21.3% | -8.2% | -4.3%[46.1 µM] | -7.3%
Cc1ccc(S(=O)(=O)NCC(Nc2cccc(Cl)c2)c2ccccc2)cc1 (configuration not stated) | ? | / | -0.6% | / | ? | ?
CCC(c1nnnn1Cc1ccco1)N(CCN1CCOCC1)Cc1cc2cc(C)ccc2[nH]c1=O (configuration not stated) | -14.9% | 5.2% | -10.6% | 2.5% | -21.1% | 44.7µM*
Cc1ccc(C)c(NC(=O)CN(C)C(=O)c2cccc(S(=O)(=O)N3CCN(Cc4ccccc4)CC3)c2)c1 | ? | 5.62µM* | 14.1µM* | 7.0% | ? | -3.0%
COc1cc(NC(=O)CSc2ccc(-c3sc(-c4ccccc4)nc3C)nn2)cc(OC)c1 | -20.9%[46.1 µM] | / | -8.1% | / | / | 3.9%
C#Cc1cccc(C(=O)NCc2nc(-c3ccccc3NC(C)=O)oc2C)c1 | / | / | 2.0% | / | / | /
Cc1ccc(C)c(Nc2cc(C)nc3ccccc23)c1 | / | ? | ? | 10.4% | / | /
Cn1cc(Br)c(C(=O)NNC(=O)c2ccc(Cl)cc2)n1 | -0.4% | 13.6% | 36.4% | -2.3% | ? | -19.4%
CN(Cc1cnccn1)Cc1nc(Cc2ccccc2Cl)no1 | 21.9%[46.1 µM] | 7.1% | -9.4% | -13.5% | -3.0%[46.1 µM] | 3.1%
Cc1ccc(Nc2nc(N)nc(CCl)n2)cc1 | ? | -80.7% | 6.8% | 10.2% | ? | 11.2µM*
Cc1c(NC(=O)c2ccc(Br)o2)cccc1-c1nc2ccccc2o1 | -1.8%[46.1 µM] | / | -9.5% | / | / | 0.1%
C(=C\c1ccccc1)/CN1CCN(c2ncnc3c2oc2ccccc23)CC1 | -15.5% | ? | 20µM* | -2.0% | ? | -21.1%
SMILES | LASV entry inh | HCV inh | FMDV inh | RE007 growth inh | Marburg entry inh | Sm TGR inh
COc1ccc(N2C(=O)CC(Sc3ccccc3C(=O)O)C2=O)c([N+](=O)[O-])c1 (configuration not stated) | / | 7.7% | 3.8% | -23.9% | / | 11.2µM*
Cc1ccc(C)c(N=Nc2ccc(O)c3ncccc23)c1 | / | 6.31µM* | ? | 8.0% | / | 19.4%
C#CCN(C[C@@H]1[C@@H](OC(=O)NCc2ccco2)[C@@H](OC(=O)NCc2ccco2)Cn2c(=O)ccc(=O)n21)S(=O)(=O)c1ccc(C)cc1 | / | / | 6.31µM* | 2.5% | / | /
C/C(=N\Nc1nc(C)cc(-c2ccccc2)n1)c1ccc(O)cc1 | / | 11.2µM* | 10.3% | 9.9% | / | 6.8%
Cc1cc(C)n(-c2nc(SCCN(C)C)c3c4c(sc3n2)COC(C)(C)C4)n1 | ? | 7.94µM* | -9.3% | -6.1% | ? | -0.7%
C/C=C/C=C\C(=O)Nc1cccc(C2=NOC3(C2)C[C@H](C(N)=O)N(C(=O)CC#N)C3)c1 (some centres not stated) | / | 7.0% | -18.0% | -10.9% | 4.3% | 2µM*
Cc1ccc(S(=O)(=O)N2CCCCC2)cc1C(=O)N(C)CC(=O)Nc1ccc(Cl)c(C(F)(F)F)c1 | / | ? | ? | -0.4% | / | 3.6%
Cc1cc(C)c2sc(NC(=O)c3ccc(S(=O)(=O)N4CCOCC4)cc3)nc2c1 | -0.6%[46.1 µM] | / | ? | / | / | 2.0%
O=C1NC(=S)NC(=O)C1=Cc1ccc(Br)s1 | / | ? | ? | 1.5% | / | 20µM*
COc1ccc(CN(C)CC(=O)Nc2cccc3ccccc23)cc1F | 2.3%[46.1 µM] | -17.7% | 2.7% | -21.2% | ? | -4.4%
O=S(=O)(c1ccc(Cl)cc1)c1nnn2c1nc(NCc1ccc3c(c1)OCO3)c1sccc12 | 21.4%[46.1 µM] | / | 0.0% | / | / | 3.9%
O=C(CCN1CCCCC1)c1ccc2c(c1)OCCO2 | 9.3% | -3.1% | / | i | -12.6% | 0.0%
OC(COc1ccc(Cl)cc1)CN1C2=NCCCN2c2ccccc21 (configuration not stated) | -9.4% | 12.6µM* | -4.2% | -6.1% | ? | -0.4%
O=C(Nc1ccc2c(c1)CCC2)C1CCN(c2c3c(nc4ncnn24)CCC3)CC1 | ? | 4.47µM* | ? | -6.3% | ? | -30.9%
COc1ccc(NC(=S)NNc2ccc([N+](=O)[O-])cc2S(=O)(=O)Nc2ccc(C)cc2C)cc1 | ? | 14.1µM* | -13.4% | -29.4% | ? | 2.2%
Cc1ccc(CNC(=O)[C@H]2C[C@@H]2[C@H](NP(=O)(c2ccccc2)c2ccccc2)c2ccccc2)o1 | ? | -14.7% | -4.9% | -10.8% | ? | 50.1µM*
CCOC(=O)C1=C(COC(=O)/C=C/c2ccc(OC)cc2)NC(=O)NC1C (configuration not stated) | ? | 3.16µM* | ? | 6.6% | -22.6% | -0.7%
COc1ccc(-c2n[nH]c(=S)n2/N=C/C=C\c2ccccc2OC)cc1 | ? | ? | 9.8% | 6.0% | -21.0% | 9.1%
